In the library only some 2.4% were active in any assay of this set; here they are far more common.
HSF1 activator: increases HSF-1 driven luciferase reporter signal | activation, % at 9 µM | AID 504408 | NIH3T3-HGL HSF-1 luciferase reporter, MG132, 8 h; 100% = twice DMSO control signal | actives 1.7% (n = 300,000);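 active = mean replicate activation of at least 50% with a set share of replicates each reaching 50%; inconclusive = only one of those two conditions met; inactive = mean below 50% and too few replicates reaching it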
TLR9-MyD88 block: blocks human TLR9 binding to MyD88. CHO BLA complementation TLR9-MyD88, CCF4 FRET ratio. inhibition, % at 4.98 µM. actives 0.21% (n = 340,000). AID 504734;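 active = inhibition above the mean over all tested compounds plus 3 SD, cut at about 21% in these data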
TLR4-MyD88 BLA: blocks binding of human TLR4 to MyD88. inhibition, % at 8.4 µM. HeLa CL3-4 TLR4/MyD88 BLA complementation, FRET ratio. actives 0.18% (n = 200,000); in the data active = inhibition above about 25%
NOD2-RIPK2 inh: blocks binding of human NOD2 to RIPK2; AID 624267; CHO BLA complementation NOD2-RIPK2, CCF4 ratio; O43353; inhibition, % at 4.98 µM; actives 0.38% (n = 360,000); in the data active = inhibition above about 21%
Target sequence (O43353 whole entry, looked up): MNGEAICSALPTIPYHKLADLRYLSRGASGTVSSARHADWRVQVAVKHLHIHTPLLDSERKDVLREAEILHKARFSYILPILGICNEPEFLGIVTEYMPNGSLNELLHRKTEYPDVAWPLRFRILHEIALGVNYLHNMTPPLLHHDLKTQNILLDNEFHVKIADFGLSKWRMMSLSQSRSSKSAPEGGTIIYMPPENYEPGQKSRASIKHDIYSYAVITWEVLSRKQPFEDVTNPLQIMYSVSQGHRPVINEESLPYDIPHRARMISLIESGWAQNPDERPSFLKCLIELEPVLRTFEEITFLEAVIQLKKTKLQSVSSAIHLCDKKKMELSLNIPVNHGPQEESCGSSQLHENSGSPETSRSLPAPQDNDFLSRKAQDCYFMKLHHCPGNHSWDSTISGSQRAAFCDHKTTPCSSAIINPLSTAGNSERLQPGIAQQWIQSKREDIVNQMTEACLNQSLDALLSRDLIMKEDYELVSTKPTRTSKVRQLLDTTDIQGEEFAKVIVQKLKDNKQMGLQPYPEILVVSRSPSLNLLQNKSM
HSF1 inhib: HSF1 inhibition | NIH3T3-HGL HSE-luciferase, MG132-induced, luminescence 8 h; active compounds read low | activity change, negative = inhibition, % at 7.5 µM (by protocol) | actives 0.77% (n = 300,000) | AID 2098;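 active = more than half of replicate wells show activity change below -50%, luminescence cut by over half; inconclusive = some wells, but at most half, below -50%; inactive = no replicate well below -50%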;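 also: luciferase reports HSF-1 transcriptional activity via heat shock element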
Each line names hits and unclear results; the compound was inactive in the other large screens.

CC(/C=C/c1cccs1)=C\C(=O)O	HSF1 activator 92
COc1cc(NC(=O)CN(C)S(=O)(=O)c2ccc(-c3ccc(=O)[nH]n3)s2)cc(OC)c1	HSF1 inhib -91 (no result: TLR4-MyD88 BLA)
COC(=O)c1ccc(CN2CCN(C3CCCCC3)C(CCO)C2)cc1 (centres undefined)	HSF1 inhib -64
Nc1nc(SCC(=O)Nc2ccc([N+](=O)[O-])cc2Br)n[nH]1	HSF1 activator 58
CC(C)(C)OC(=O)N[C@@H](Cc1ccccc1)C(=O)NCC1CCC(C(=O)N[C@@H](CC(=O)O)C(=O)O)CC1 (some centres undefined)	HSF1 inhib -63 (no result: TLR4-MyD88 BLA)
CC(C)C[C@H](NC(=O)N1CCCCCC1)C(=O)O	HSF1 inhib -51 (no result: TLR4-MyD88 BLA)
COc1ccc(OC)c(C(=O)COC(=O)COc2ccccc2)c1	none (no result: HSF1 activator, TLR4-MyD88 BLA, HSF1 inhib)
O=C(O)c1cccc(S(=O)(=O)Nc2cccc(S(=O)(=O)N3CCCC3)c2)c1	none (no result: HSF1 activator, TLR4-MyD88 BLA, HSF1 inhib)
Cc1ccc(Cl)cc1NC1=C/C(=N\S(=O)(=O)c2cccs2)c2ccccc2C1=O	HSF1 inhib -94
O=C(CCNC(=O)c1ccc(Cl)cc1)Nc1ncccc1O	HSF1 inhib -87 (no result: TLR4-MyD88 BLA)
CC(C)C[C@H]1CN(CCCC[C@H]2CNC(=O)C(=O)N2CCc2ccccc2)C(=O)C(=O)N1CCc1ccc(O)cc1	none (no result: HSF1 activator, TLR9-MyD88 block, TLR4-MyD88 BLA, HSF1 inhib)
Cc1ccc(NC2=C/C(=N\S(=O)(=O)c3cccs3)c3ccccc3C2=O)c(C)c1	HSF1 inhib -95
COc1cc(CNC[C@H]2O[C@@H](n3cnc(C(N)=O)n3)[C@H](O)[C@@H]2O)ccc1OCc1cccc(Cl)c1	none (no result: HSF1 activator, TLR4-MyD88 BLA, HSF1 inhib)
CCN(CC)S(=O)(=O)c1cccc(NC(=O)/C=C/c2ccc([N+](=O)[O-])cc2)c1	HSF1 activator 69.9
Cc1nc(NC(=O)c2ccccc2)sc1-c1cc(C(=O)NCCO)nn1Cc1ccccc1	none (no result: HSF1 activator, TLR9-MyD88 block, TLR4-MyD88 BLA, HSF1 inhib)
CN(C)c1ccc(NC(=O)/C=C/c2ccccc2Cl)cc1	HSF1 activator 54.1
Cc1ccc(NC(=O)CSc2nnnn2C2CC2)cc1S(=O)(=O)N1CCOCC1	none (no result: HSF1 activator, TLR4-MyD88 BLA, HSF1 inhib)
CCCCn1nnnc1C1(C)CCC(=O)N1CC(F)(F)F (centres undefined)	none (no result: HSF1 activator, TLR9-MyD88 block, TLR4-MyD88 BLA, HSF1 inhib)
O=C(CSc1ccc(F)cc1)NCC1(N2CCOCC2)CCCCC1	none (no result: TLR4-MyD88 BLA)
Cc1cc(C(=O)NCCC2=CCCCC2)ccc1[N+](=O)[O-]	HSF1 activator 57.5 (no result: TLR9-MyD88 block)
O=C(NCCc1ccccc1)C(c1cccs1)N(C(=O)c1csnn1)C1CC1 (centres undefined)	none
CCCCCCCCN1C(=O)[C@H](CC(=O)NCCCOC)C[C@@]2(C(=O)OCC)CCCC=C12	none (no result: HSF1 activator, TLR9-MyD88 block, TLR4-MyD88 BLA, HSF1 inhib)
Cc1ccc2oc(C(=O)N3CCC(O)(c4cccc(C(F)(F)F)c4)CC3)c(C)c2c1	HSF1 activator 75 (no result: TLR4-MyD88 BLA)
COc1ccc(C(CC(=O)c2ccc(C)cc2)C(C#N)C#N)cc1OC (centres undefined)	HSF1 activator 73.0
Cc1ccc(COc2ccc3c(c2)OCO3)cc1	HSF1 activator 58.9 (no result: TLR4-MyD88 BLA)
Cc1ccc(NC(=O)c2cc3cccc([N+](=O)[O-])c3[nH]2)cc1	HSF1 activator 164 (no result: TLR4-MyD88 BLA)
CCOc1cc(C(=O)N/N=C/C(Br)=C/c2ccccc2)cc(OCC)c1OCC	HSF1 activator 86.8
Oc1ccc(-c2csc(-c3ccccc3)n2)cc1O	HSF1 activator 155.2
O=[N+]([O-])c1ccc(-n2nnnc2-c2ccccc2)cc1	none
COc1cc(N)c(Cl)cc1C(=O)OCC(=O)NC(=O)NCc1ccco1	none (no result: HSF1 activator, TLR4-MyD88 BLA, HSF1 inhib)
COCCOC(=O)c1c(C)nc(SCC(=O)Nc2ccc(OC)cc2)c(C#N)c1-c1ccco1	none
O=C(Nc1ccc(CN2CCCCC2)cc1)Nc1ccccc1Cl	none
O=C(NCc1cccs1)c1ccccc1[N+](=O)[O-]	HSF1 inhib -70
CC(NC(=O)COc1ncnc2cc([N+](=O)[O-])ccc12)c1ccccc1 (centres undefined)	none
Cc1ccc(S(=O)(=O)N2CCC(C(=O)N[C@@H](Cc3ccccc3)C(=O)O)CC2)cc1	HSF1 inhib -78
Cc1ccc2nc(-c3ccc(SCC(=O)O)nc3)[nH]c2c1	none
O=C(/C=C/c1ccccc1Cl)NCCc1ccccc1	HSF1 activator 55.2
COCc1cc(=O)[nH]c(Nc2nc3ccc(C)cc3o2)n1	HSF1 activator 209.6
COc1ccc(NC(=O)C2=C(C)NC(=S)NC2c2ccc(O)c(OC)c2)cc1 (centres undefined)	none
CC1(C(=O)NS(=O)(=O)c2ccc(Cl)cc2)CCN1C(=O)c1ccc(C2CCCCC2)cc1 (centres undefined)	none (no result: HSF1 activator, TLR9-MyD88 block, TLR4-MyD88 BLA, HSF1 inhib)
Cc1ccc(-n2cnc(=O)c3cccnc32)cc1	none
COc1ccccc1-c1nnc(N)s1	none
Cc1cc(C)n(CC(=O)NNC(=O)c2ccc(OC(F)(F)F)cc2)n1	none (no result: HSF1 activator, TLR4-MyD88 BLA, HSF1 inhib)
O=C(Nc1nc2ccccc2[nH]1)c1cccs1	HSF1 activator 55

Screens (PubChem BioAssay)
